The nature of assay [1]: NCI Yeast Anticancer Drug Screen. Data for the rad50 strain (AID 155).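 Note: 0% = growth of vehicle-only cultures of the same strain.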 Conditions: S. cerevisiae rad50 strain growth inhibition; at 50.0 µM; stronger effect = higher value. The essentials: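 Readout: growth inhibition relative to vehicle-treated cultures. Compound exposure was carried out in a genetically defined yeast strain deficient in DNA damage repair.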
A short description of assay [2]: NCI Yeast Anticancer Drug Screen. Data for the mec2-1 strain (AID 157). Conditions: S. cerevisiae mec2-1 strain, at 50.0 µM, stronger effect = higher value. The essentials: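 Test agents were screened against the mec2-1 yeast strain, with defined DNA repair or cell cycle alteration. Growth was scored as inhibition against vehicle-only controls.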
Assay [3] can be described thus: NCI Yeast Anticancer Drug Screen. Data for the sgs1 mgt1 strain (AID 161).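 Note: 0% = growth of cultures given vehicle only.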 The note with it: S. cerevisiae sgs1 mgt1 strain, at 50.0 µM, stronger effect = higher value. In a few lines:
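Read-out: growth inhibition vs vehicle controls. Cells: mutant yeast strain deficient in DNA damage repair.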

The nature of assay [4]: NCI Yeast Anticancer Drug Screen. Data for the cln2 rad14 strain (AID 165).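 Note: 0% = growth equal to vehicle treated cultures.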 The note with it: S. cerevisiae cln2 rad14 strain, at 50.0 µM, stronger effect = higher value. In a few lines: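 Growth of compound-exposed yeast (cln2 rad14 genotype) measured and expressed as inhibition relative to vehicle.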
Assay [5] in a line: NCI Yeast Anticancer Drug Screen. Data for the bub3 strain (AID 167). Conditions: S. cerevisiae bub3 mutant strain, at 50.0 µM, stronger effect = higher value. The essentials:
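Readout: yeast growth inhibition, expressed relative to vehicle-only wells. The test organism is a mutant strain from a panel with lesions in DNA repair or checkpoint genes.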

Assay [6] is described as follows: NCI Yeast Anticancer Drug Screen. Data for the mlh1 rad18 strain (AID 175). The note with it: S. cerevisiae mlh1 rad18 strain growth inhibition; at 50.0 µM; stronger effect = higher value. The essentials: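 In this whole-cell yeast screen, a strain with altered DNA damage repair is challenged with compound, and its growth is measured against matched vehicle-treated controls.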

Compounds without any hit were thinned out: in the full panel of roughly 79,000, 15% have a hit. Unmarked numbers belong to inactive results. Activity calls are given as the source filed them. Cut-off read from the data, not from the text of the source: active = growth inhibition above about 70%; inactive = the rest.

In the case of `Clc1ccc(CCn2cncn2)cc1`, the growth inhibition in assay [1] is -15.6%; in assay [2], -11.9%; in assay [3] it was -44.9%; in assay [4] it was -11.7%; in assay [5], -22.6%; in assay [6] it was -18.8%.
On to `Cc1ccc(Nc2c3ccccc3nc3ccccc23)cc1`, for which the growth inhibition in assay [1] is 97.9% (active); in assay [2], 88.5% (active); in assay [3], 93.8% (active); in assay [4], 91.1% (active); in assay [5], 88.2% (active); in assay [6], 97.1% (active).
`Nc1ncnc2oc(-c3ccccc3)nc12`: the growth inhibition is 1.3% in assay [1]; -0.85% in assay [2]; -6.35% in assay [3]; -40% in assay [4]; -4.25% in assay [5]; 13.7% in assay [6].
With `O=[N+]([O-])c1ccc(P(=O)(O)c2ccc([N+](=O)[O-])cc2)cc1`, the growth inhibition in assay [1] was 15%; in assay [2], 17.6%; in assay [3] it was 23.6%; in assay [4] it was -25.9%; in assay [5], -11%; in assay [6], 34.7%.
On to `CCCC(C)CCCC(=O)c1ccc2cc(OC)ccc2c1` (stereo unspecified), for which the growth inhibition in assay [1] is -34.2%; in assay [2] it was -16.8%; in assay [3] it was -14.5%; in assay [4], -33.3%; in assay [5] it was -2%; in assay [6] it was -29.9%.
With `COc1ccc2c(c1)OC1c3ccccc3OCC21` (stereo unspecified), the growth inhibition is 26.1% in assay [1]; 11.6% in assay [2]; 15.8% in assay [3]; 12.3% in assay [4]; 27.9% in assay [5]; 30.2% in assay [6].
As for `CC(=O)Nc1cccc(NC(C)=O)c1`, the growth inhibition was 0.4% in assay [1]; 4.55% in assay [2]; 5.1% in assay [3]; -17.9% in assay [4]; -1.05% in assay [5]; 11.2% in assay [6].
Take `CCCCCCCCCCCCCCCC(=O)OCC(COP(=O)(O)OC1CCC2(C)C(=CCC3C2CCC2(C)C(C(C)CCCC(C)C)CCC32)C1)OC(=O)CCCCCCCCCCCCCCC` (stereo unspecified): the growth inhibition in assay [1] is 1.9%; in assay [2] it was 4.05%; in assay [3], 22.2%; in assay [4], -5.5%; in assay [5], -3.1%; in assay [6], -4.8%.
With `Cn1c(N)c(-n2[nH]c(=O)n(-c3ccccc3)c2=O)c(=O)n(C)c1=O`, the growth inhibition in assay [1] was -20.6%; in assay [2], 15.3%; in assay [3] it was -3.25%; in assay [4] it was -14.8%; in assay [5] it was 14.6%; in assay [6] it was 18.1%.
`CCOC(=O)C(C)C1CCCc2c(C)ccc(C)c21` (stereo unspecified): the growth inhibition is -8.25% in assay [1]; 9.6% in assay [2]; 1.25% in assay [3]; -1.8% in assay [4]; 8.5% in assay [5]; 2.7% in assay [6].
`CC(=O)NNc1nc(C)c(C(=O)NNC(=O)C(=O)Nc2ccc(Cl)cc2)s1`: the growth inhibition in assay [1] is 27%; in assay [2], -0.4%; in assay [3], 16.5%; in assay [4], -63.2%; in assay [5], 20%; in assay [6] it was 22.9%.
As to `COc1ccc(N=Cc2c(O)ccc3ccccc23)cc1`, the growth inhibition in assay [1] was 12%; in assay [2], 48%; in assay [3], 43.1%; in assay [4] it was 0.95%; in assay [5] it was 32%; in assay [6], 63%.
With `O=C1C(=O)N(c2ccccc2Cl)C(=O)N1Cc1ccccc1`, the growth inhibition in assay [1] is 10.7%; in assay [2] it was 8.45%; in assay [3], 0.95%; in assay [4] it was 13.8%; in assay [5], 2.75%; in assay [6], 2.1%.
In the case of `CCCCCCCCC1CO1` (stereo unspecified), the growth inhibition in assay [1] was 0.9%; in assay [2], 3.55%; in assay [3], -10.8%; in assay [4], -19.5%; in assay [5], -3.95%; in assay [6], -6.85%.
With `CC1SCCNC1=O` (stereo unspecified), the growth inhibition in assay [1] is -2.1%; in assay [2], -1.5%; in assay [3], -0.1%; in assay [4], 7.3%; in assay [5] it was 4%; in assay [6], -16.9%.
As to `Cc1n[nH]c2ccccc2c1=O`, the growth inhibition is -4.85% in assay [1]; -17.9% in assay [2]; -21.6% in assay [3]; -18.1% in assay [4]; -23.6% in assay [5]; -9.95% in assay [6].
Consider `CC(=O)Nc1ccc(NC(=O)Nc2cccc(C(C)=O)c2)cc1`, for which the growth inhibition was 7.3% in assay [1]; 27.2% in assay [2]; 9.35% in assay [3]; 0.3% in assay [4]; 22.6% in assay [5]; 28.6% in assay [6].
`CN(C(=O)C(Cl)Cl)c1ccc(-c2csc(Cc3ccccc3)n2)cc1`: the growth inhibition in assay [1] is 38.7%; in assay [2] it was 6.3%; in assay [3], 1.05%; in assay [4], 7.05%; in assay [5] it was 34.8%; in assay [6] it was 28.2%.
In the case of `Clc1ccc(Cl)nc1`, the growth inhibition is -8.25% in assay [1]; -8.25% in assay [2]; -8.2% in assay [3]; -13.7% in assay [4]; 2.75% in assay [5]; 5.45% in assay [6].
On to `CC(=O)Nc1cc2c(cc1[N+](=O)[O-])-c1ccc([N+](=O)[O-])cc1C2=O`, for which the growth inhibition in assay [1] is 3.9%; in assay [2], 4.4%; in assay [3], 5.8%; in assay [4] it was 3.2%; in assay [5], 13%; in assay [6], -9.8%.
Take `COc1ccccc1C1OC2=C(Nc3ccc([N+](=O)[O-])cc3N2)C1=O` (stereo unspecified): the growth inhibition in assay [1] was 12.2%; in assay [2], 10.4%; in assay [3] it was 27.9%; in assay [4] it was 16.6%; in assay [5], 16.9%; in assay [6], 28.1%.

For the origin of these results see PubChem BioAssay (NCI).
